# SKN-1 inh – inhibitors of C. elegans SKN-1; AID 624304; 360,000 compounds, 0.49% hits; C. elegans VP596 Pgst-4::GFP/RFP ratio, acrylamide-induced, 24 h; inhibition, % at 21.8 µM;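 active = interference check ratio from 0.5 to 1.5 plus GFP to RFP signal ratio inhibition reaching or exceeding a fixed threshold, cut at about 30% in these data, passing the limit was not always enough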
# HGIII-sPLA2 inh – Inhibits HGIII-sPLA2 liposome hydrolysis, primary screen | Q9NZ20 | QFRET BODIPY PC-A2 liposome hydrolysis, fluorescence | inhibition, % at 12.2 µM | 370,000 compounds, 0.56% hits | AID 743126;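 active = inhibition above mean plus 3 SD of compounds lying within the high and low control bounds, cut at about 19% in these data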
# Target sequence (Q9NZ20 whole entry, looked up): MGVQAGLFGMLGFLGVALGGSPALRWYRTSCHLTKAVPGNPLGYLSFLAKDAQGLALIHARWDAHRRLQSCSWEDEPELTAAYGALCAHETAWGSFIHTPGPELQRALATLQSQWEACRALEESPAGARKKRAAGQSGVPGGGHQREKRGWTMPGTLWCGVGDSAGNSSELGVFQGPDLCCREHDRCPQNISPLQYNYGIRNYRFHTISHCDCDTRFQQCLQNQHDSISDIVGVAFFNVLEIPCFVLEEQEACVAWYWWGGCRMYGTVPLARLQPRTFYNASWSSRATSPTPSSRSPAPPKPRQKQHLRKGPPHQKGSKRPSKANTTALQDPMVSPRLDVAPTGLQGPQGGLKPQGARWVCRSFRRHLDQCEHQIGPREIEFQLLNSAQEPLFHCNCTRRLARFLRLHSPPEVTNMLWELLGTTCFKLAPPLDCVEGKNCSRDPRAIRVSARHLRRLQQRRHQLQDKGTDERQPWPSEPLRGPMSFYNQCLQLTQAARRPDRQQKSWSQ
# Efflux pump mplx – blocks antifungal efflux pumps in multiplex yeast assay | inhibition, % at 10 µM | S. cerevisiae Candida pump triplex, Nile Red efflux | 330,000 compounds, 0.44% hits;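 active = plate passing quality check with inhibition over a set limit, or well fluorescence over plate mean plus 4 SD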;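 also: Nile Red retained in pooled yeast measured as flow cytometry median fluorescence; higher means more Nile Red kept so more efflux inhibition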
# Mot1-301 SUMO – SUMOylation pathway inhibition by Mot1-301 growth rescue; AID 2716; 320,000 compounds, 1% hits; S. cerevisiae Mot1-301 growth rescue, ATP luminescence, 38.5C; percent above DMSO median, 100 means doubled; growth rescue, % at 18.8 µM;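 active = every valid replicate shows activation above 250% relative to neutral control wells; inactive = the rest, any valid replicate at or below 250%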
# hGIII sPLA2 conf – human GIII-sPLA2 inhibition, confirmation | shares compounds with HGIII-sPLA2 inh | recombinant hGIII-sPLA2, BODIPY PC-A2 QFRET fluorescence | inhibition, % at 12.2 µM | 2,000 compounds, 34% hits | AID 743280;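 active = mean inhibition across triplicates above the hit cutoff set in the earlier primary screen, cut at about 19% in these data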
# 535nm interf – 535nm fluorescence interference, HGIII-sPLA2 counter-screen. inhibition, % at 12.2 µM. BODIPY FL product fluorescence interference, QFRET. AID 743282. shares compounds with HGIII-sPLA2 inh. 2,000 compounds, 8.5% hits;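 active = average inhibition above the solvent-only control mean plus 3 SD, cut at about 6% in these data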
# 535nm interf DR – interferes with 535nm fluorescence in dose response counter-screen; shares compounds with HGIII-sPLA2 inh; BODIPY FL product fluorescence interference, cell-free; IC50, µM; 240 tested, under 10 active;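 active = IC50 at or below 10 µM; inactive = IC50 above 10 µM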
# Numbers stand for hits; i = inactive; nt = not tested or not shown; ! = not active in a repeat. A selection: hits, their analogues and other compounds. The true share with any hit is near 2.2%.
SMILES,SKN-1 inh,HGIII-sPLA2 inh,Efflux pump mplx,Mot1-301 SUMO,hGIII sPLA2 conf,535nm interf,others
FC(F)Sc1nc2ccccc2[nH]1,i,25,i,i,i,i,
CC(N)c1csc(Nc2nncc3ccccc23)n1 (configuration not stated),i,23,nt,nt,i,i,
CCCCOc1ccc(C(=O)NCC(=O)NCC(c2ccc(OC)cc2)N2CCCC2)cc1 (configuration not stated),i,i,i,i,nt,nt,
COc1ccc(-c2nnc(SCC(=O)Nc3ccc(Cl)cc3)n2C)cc1,i,i,i,i,nt,nt,
COc1ccc(N2CCN(C(=S)Nc3cc(C)ccc3C)CC2)cc1,i,21,i,i,i,i,
C/C(CC(C)(C)C1CCCCC1)=N\NC(N)=S,i,20,i,i,19,i,
C/C(=N\NC(=S)NC(C)C)c1ccc(Cl)c([N+](=O)[O-])c1,i,20,i,i,19,i,
S=c1[nH]nc(-c2ccc(Cl)cc2Cl)n1Cc1ccccc1,i,20,i,i,28,i,535nm interf DR=i
COc1ccc(C(=O)N2CCC2(C)C(=O)O)cc1C(F)(F)F (configuration not stated),i,i,nt,nt,nt,nt,
COC(=O)c1cc(Cl)ccc1NCC(N)c1ccccc1 (configuration not stated),i,20,nt,nt,i,i,
O=C(NCCS(=O)(=O)N1CCN(c2ccccc2F)CC1)c1cc(=O)c2ccccc2o1,i,i,i,i,nt,nt,
Cc1ccc(-n2c(SCC(=O)NNC(=S)Nc3ccccc3)nc3ccccc3c2=O)cc1,i,30,i,i,26,i,
O=C1NC(=S)SC1=Cc1ccccc1Cl,i,i,nt,nt,nt,nt,
COc1ccc(-c2cc(C(=O)Nc3c(C)n(C)n(-c4ccccc4)c3=O)c3ccccc3n2)cc1OC,i,i,i,i,nt,nt,
CCN(CC)c1ccc(C(=C2C=CC(=[N+](CC)CC)C=C2)c2ccccc2)cc1,i,63,nt,nt,75,i,
CCC(=O)Nc1ccc(C(=O)NNC(=O)CCCCC(=O)NNC(=O)c2ccc(NC(=O)CC)cc2)cc1,i,22,nt,nt,i,i,
COc1cc(/C=N/NC(=O)c2ccc3c(c2)OCCO3)cc(Br)c1O,i,20.1,i,nt,i,i,
Cc1ccc2oc3ccccc3c(=O)c2c1,i,i,nt,nt,nt,nt,
OC(COCc1ccc(Cl)cc1)CN1CCc2ccccc2C1 (configuration not stated),i,23,i,i,i,i,
COc1ccc2c(c1)[C@@]1(OCCC=C[C@H]1C)C(=O)N2CC1CC1,nt,i,nt,nt,nt,nt,
Cc1nn(CC(=O)Nc2ccc(Cl)cn2)c(C)c1Br,i,20,i,i,i,i,
CCN(CC)CCCNC(=O)C1CCC(CNS(=O)(=O)c2c(C)cc(C)cc2C)CC1 (configuration not stated),i,i,i,i,nt,nt,
COc1ccc(O)c(CN2CCN(CCCc3ccccc3)C(CCO)C2)c1 (configuration not stated),i,i,i,i,nt,nt,
CC1(C)CC(=O)C(Sc2ccccc2C(=O)O)=C(O)C1,i,23,i,i,i,i,
O=[N+]([O-])c1cnccc1Nc1ccccc1,i,i,i,i,nt,nt,
SMILES,SKN-1 inh,HGIII-sPLA2 inh,Efflux pump mplx,Mot1-301 SUMO,hGIII sPLA2 conf,535nm interf,others
O=C(Nc1ccc(Cl)cc1Cl)NC1CCN(S(=O)(=O)c2ccc(F)cc2)CC1,i,21,i,i,i,i,
Cc1c(C(=O)NNC(=S)Nc2cccc(Cl)c2)nnn1-c1ccccc1,i,31,i,i,34,9.3,
CC(C)Sc1cc(N2CCCC2)nc(-c2ccc(F)cc2)n1,i,i,i,nt,nt,nt,
CCCCC(=O)Nc1ccc(NC(=S)NC(=O)c2ccco2)cc1OC,i,31,i,i,i,i,
O=C(N[C@H](Cc1ccccc1)C(=O)NCCCN1CCCC1=O)[C@H]1O[C@@H](n2ccc(=O)[nH]c2=O)[C@H](O)[C@@H]1O,nt,i,nt,nt,nt,nt,
O=C(CN(Cc1cccs1)S(=O)(=O)c1ccc(S(=O)(=O)N2CCCCC2)cc1)Nc1ccccc1,i,21,i,i,i,i,
Cc1c(Cl)ccc2sc(NC(=O)CN3C(=O)c4ccccc4C3=O)nc12,i,20,i,i,i,i,
CC(=O)N1CCOc2ccc(S(=O)(=O)NC[C@H]3O[C@@H](n4cnc5c(N)ncnc54)[C@H](O)[C@@H]3O)cc21,i,i,i,nt,nt,nt,
CCc1cc2c3c(c1)C(C)CC(C)(C)N3C(=O)C2=O (configuration not stated),i,27.0,i,i,i,i,
COc1ccc(CN2C(=O)C(CC(=O)NCc3cccs3)CC(C(=O)N(C(C)C)C(C)C)=C2C)cc1 (configuration not stated),i,i,nt,nt,nt,nt,
